# L3MBTL1 block = L3MBTL1 (human) inhibition | AlphaScreen L3MBTL1–H3K9me1 peptide binding | Potency, µM (series often up to 57.1 µM), for inactives: at the highest dose activity, negative = inhibition, actives largely listed as inhibitors | hit rate 0.66% among 230,000 | AID 485360; also: % is scaled to controls: 0 for no effect and ±100 for the full control effect; nearly all actives have a fitted effect of over 60% in size
#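 AlphaScreen assay: L3MBTL1 (50 nM final) was preincubated 30 min at room temperature with biotinylated H3(1-15)K9me1 peptide (75 nM final), then 30 min with library compounds; streptavidin donor and nickel chelate acceptor beads (10 ug/mL final) added, 30 min dark.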
# G9a block = G9a (human) methyltransferase inhibition. G9a H3K9 monomethylation, AlphaScreen, 2 h. Potency, µM (highest dose often 102 µM), inactives show at the highest dose activity, negative = inhibition, usual class: inhibitors. hit rate 8.8% among 350,000; also: % is scaled to controls: 0 for no effect and ±100 for the full control effect; nearly all actives have a fitted effect of over 75% in size
# Target sequence (Q96KQ7 913-1193 limits assumed): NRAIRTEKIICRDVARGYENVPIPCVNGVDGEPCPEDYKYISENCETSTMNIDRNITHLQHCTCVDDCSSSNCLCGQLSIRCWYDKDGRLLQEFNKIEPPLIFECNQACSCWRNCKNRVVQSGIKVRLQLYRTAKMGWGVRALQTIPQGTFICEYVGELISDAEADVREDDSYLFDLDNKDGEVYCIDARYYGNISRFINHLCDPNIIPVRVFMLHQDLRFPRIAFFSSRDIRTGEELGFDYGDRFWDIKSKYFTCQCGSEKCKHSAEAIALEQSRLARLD
#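 Step 1: enzyme (final 20 nM) with compound, 15 min RT. Step 2: substrate peptide 500 nM and SAM 20 uM, 2 h RT. Step 3: anti-H3K9me1 antibody and AlphaScreen beads, 10 min, then plate read.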
# JMJD2A Tudor = blocks the human JMJD2A Tudor domain; O75164; AlphaScreen JMJD2A-Tudor / H3K4me3 peptide binding; Potency, µM (series often up to 114 µM), for the others: at the top dose activity change, negative = inhibition, hits mostly inhibitors; hit rate 4.4% among 390,000; AID 504339; also: % is scaled to controls: 0 for no effect and ±100 for the full control effect; nearly all actives have a fitted effect of over 50% in size
# BAZ2B inh = blocks human BAZ2B | Potency, µM (series often up to 114 µM), without a hit: top-dose activity change, negative = inhibition, usual class: inhibitors | Q9UIF8 | AlphaScreen BAZ2B-H3K14Ac peptide displacement | hit rate 4.4% among 360,000; also: % is scaled to controls: 0 for no effect and ±100 for the full control effect; nearly all actives have a fitted effect of over 60% in size
#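 AlphaScreen displacement of biotin-H3(5-23)K14Ac peptide (50 nM final) from BAZ2B (50 nM final) in PBS pH 7.4, 0.01% Tween-20; complex preformed 30 min RT, then compounds (top 110 uM) 30 min RT, beads 20 min dark.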
# Sfp inh = blocks B. subtilis Sfp PPTase activity; Q9F4F7; Biochemical Sfp PPTase activity, qHTS; Potency, µM, inactives show largest response in the series, negative = inhibition, most hits filed as inhibitors; hit rate 3.5% among 310,000; AID 1490;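 also: the enzyme is Sfp with the accession as filed and its product quenches rhodamine fluorescence; 0% = enzyme reaction without inhibitor and -100% = no enzyme wells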
#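 Step 1, compound plus 15 nM Sfp-PPTase, 15 min, room temperature. Step 2, add rhodamine-CoA (5 uM) and BHQ-2-YbbR (12.5 uM). Step 3, read 525/598 nm fluorescence at 0 and 30 min.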
# HP1b chromo inh = inhibitors of HP1-beta chromodomain binding to methylated histone tails | P83916 | AlphaScreen HP1-beta / biotin-H3K9me3 peptide binding | Potency, µM (titrated, usually from 114 µM), without a hit: at the top dose activity change, negative = inhibition, most hits filed as inhibitors | hit rate 0.56% among 390,000 | AID 540317; also: nearly all actives have a fitted effect of over 70% in size
# Target sequence (P83916 whole entry, looked up): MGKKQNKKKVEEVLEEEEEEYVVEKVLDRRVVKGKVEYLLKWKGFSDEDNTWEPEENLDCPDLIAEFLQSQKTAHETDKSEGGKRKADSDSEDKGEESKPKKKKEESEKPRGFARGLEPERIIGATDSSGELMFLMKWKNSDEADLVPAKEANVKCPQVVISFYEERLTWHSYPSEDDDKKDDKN
#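 AlphaScreen: HP1-beta (50 nM) preformed 30 min with biotin-H3(1-18)K9me3 peptide (50 nM) in PBS pH 7.4, 0.01% Tween-20. Compound added for 30 min at RT, then streptavidin donor/nickel chelate acceptor beads (10 ug/mL) for 30 min.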
# * marks the source's active call; other numbers are inactive results; ? = inconclusive; . = no result given; [ ] = remark or other dose. Hits are enriched below; roughly 12% of the tested compounds scored in any of these assays. Calls follow the shape of the dose curve; as a rule, active = well fitted curve in the direction sought with a large enough effect; inconclusive = small, poorly fitted or top-dose-only effect, or another doubt; inactive = no such curve, though single readings can be large; an effect the other way counts as inactive or inconclusive. Potency is read from the fitted curve at half-maximal effect.
SMILES,L3MBTL1 block,G9a block,JMJD2A Tudor,BAZ2B inh,Sfp inh,HP1b chromo inh
CCc1ccc(/C=C/C(=O)C2C(=O)c3ccccc3C2=O)cc1,-7%,?,-21%,-4%,79µM*,22%
N#CC1=C(SCC(=O)c2ccc(Br)cc2)NC2=C(C(=O)CCC2)C1c1ccco1 (stereo unspecified),-10%,-6%[59 µM],?,-13%,-24%,-8%
COc1ccc2c(c1)-c1c(sn(-c3ccccc3)c1=S)C(C)(C)N2,32µM*,28µM*,40µM*,8.9µM*,-5%,?
O=C1c2ccccc2-c2onc3ccc(Oc4ccccc4)c1c23,-6%[11.4 µM],8.9µM*,?,?,1%,-27%
Cc1ccc(C(OCC(O)CNC(CO)C(O)c2ccc([N+](=O)[O-])cc2)c2ccccc2)cc1 (stereo unspecified),.,13µM*,40µM*,50µM*,-22%,?
NC(CSS(=O)(=O)O)=NCCC12CC3CC(CC(O)(C3)C1)C2,7%,10µM*,-10%,6%,50µM*,?
C/C=C/C(=O)OCC(=O)Nc1ccc(OC)c(OC)c1,-11%,-28%,9%,50µM*,1%,30%
Cc1ccc(N(Cc2ccccc2F)S(C)(=O)=O)cc1C,.,45%,13%,56µM*,14%,33%
CC1=NN(c2ccc(C)cc2)C(=O)/C1=C\C=C\c1ccccc1,?,4.5µM*,4.5µM*,2.5µM*,?,5.6µM*
CC(C)(C)C1CCc2c(sc(NC(=O)CSc3ncn[nH]3)c2C#N)C1 (stereo unspecified),-15%,25µM*,-15%,-4%,?,-29%
O=c1[nH]n2c(=O)c3c([nH]c2c1N=Nc1cccc(C(F)(F)F)c1)CCCC3,-2%,-16%[59 µM],?,-36%,11%,-37%
O=C(NC(=S)Nc1ccccc1Cl)c1csnn1,21%,4%[59 µM],-15%,15%,50µM*,-8%
OCC(CO)(CO)N=Cc1c(O)ccc2ccccc12,?,1.4µM*,?,.,-2%,7%
Cc1ccc2c(CNCc3cccs3)c(C(=O)O)n(Cc3ccc(F)cc3)c2c1,.,-33%[59 µM],-35%,?,.,6%
C[C@@H]1CCC2[C@](C)(CO)[C@@H](O)CC[C@]2(C)[C@]12CCC(CO)(CCO)O2 (stereo partly specified),.,.,.,.,-3%,.
COC(=O)C(C)CCCC(C)CCCC(C)CCCC(C)C (stereo unspecified),.,.,.,.,7%,.
CCOCc1nnc(NC(=O)c2cccc(OC)c2)s1,2%,50µM*,-5%,?,11%,16%
O=C(CSc1ccc(-c2ccco2)nn1)c1cccc([N+](=O)[O-])c1,-12%,10µM*,?,-27%,14µM*,9%
O=c1c(O)c(-c2cccc(O)c2)oc2ccccc12,.,.,.,.,45µM*,.
N#CCCn1cc(C(CC(=O)c2ccc(Br)cc2)C(=O)O)c2ccccc21 (stereo unspecified),0%,?,-32%,?,12%,27%
Nc1nc2c(c(=O)[nH]1)N=C(CNc1ccc(C(=O)NC(CCC(=O)O)C(=O)O)cc1)CN2 (stereo unspecified),.,.,.,.,-19%,.
COC(=O)[C@@]12CCCN1[C@H](c1ccc(-c3cccc(Cl)c3)cc1)[C@H]1C(=O)N(C)C(=O)[C@H]12,-10%,-9%[2.33 µM],-26%,?,.,17%
CCN1C(=O)/C(=C\c2ccncc2)SC1=S,.,-4%[12.7 µM],?,?,-5%,-25%[57 µM]
CCC(C)(C)C(=O)Nc1ncc(S(=O)(=O)c2ccc([N+](=O)[O-])cc2)s1,-1%,50µM*,-35%,?,-6%,-20%
C/C=C/C(=O)OCC(=O)Nc1ccc(OC)c(Cl)c1,5%,24%[59 µM],-12%,8%,15%,12%
C[N+]1(C2CCC3CCCC2C3O)CCCCC1 (stereo unspecified),18%,?,20µM*,-12%,-16%,7%
CCC(c1nnnn1C(C)(C)C)N(Cc1ccco1)Cc1cc2cccc(C)c2[nH]c1=O (stereo unspecified),.,?,-35%,?,56µM*,-3%
